Inconclusive results are not listed. The source made the active and inactive calls. Unless noted, calls follow the shape of the full dose curve.
What was measured:
[1] = Nuclear factor erythroid 2-related factor 2/antioxidant responsive element (Nrf2/ARE) small molecule agonists: qHTS cell viability counter screen in human keratinocytes (AID 1919968; active = well fitted curve in the direction sought with a large enough effect in the repeat runs; an effect the other way counts as inactive or inconclusive; also: nearly all actives have a fitted effect of over 55% in size)
Procedure, shortened: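 Measured as CellTiter-Fluor fluorescence, this readout tracks cytotoxicity in the same wells as the ARE-luciferase screen. HaCaT reporter cells (1,500/well) received compounds after a 5 h pre-incubation and were exposed for 23 h.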

[2] = Nuclear factor erythroid 2-related factor 2/antioxidant responsive element (Nrf2/ARE) small molecule agonists: luciferase reporter gene qHTS assay in human keratinocytes (AID 1919969); also: nearly all actives have a fitted effect of over 35% in size; also: potency is read from the fitted curve at half-maximal effect
[3] = molecular target: KiSS-1 receptor (Homo sapiens) (UniProt Q969F8); assay: Human kisspeptin (KISS1R) small molecule agonists, calcium flux assay in KISS1R-HEK293 cells (AID 1920064; active = well fitted curve in the direction sought with a large enough effect in the repeat runs; an effect the other way counts as inactive or inconclusive)
Sequence of KiSS-1 receptor (Homo sapiens) (Q969F8 whole entry, looked up): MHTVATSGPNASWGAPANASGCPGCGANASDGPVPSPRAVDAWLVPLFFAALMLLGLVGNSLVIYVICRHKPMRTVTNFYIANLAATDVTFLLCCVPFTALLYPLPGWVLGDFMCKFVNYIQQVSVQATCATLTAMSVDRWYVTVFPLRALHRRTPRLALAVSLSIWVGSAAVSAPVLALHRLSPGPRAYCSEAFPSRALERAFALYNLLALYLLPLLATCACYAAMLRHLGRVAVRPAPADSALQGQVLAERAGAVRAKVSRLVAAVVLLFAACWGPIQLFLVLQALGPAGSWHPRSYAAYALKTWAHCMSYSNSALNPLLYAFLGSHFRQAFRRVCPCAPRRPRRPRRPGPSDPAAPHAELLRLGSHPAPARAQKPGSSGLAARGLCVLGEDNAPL
Procedure, shortened: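 Measures KISS1R agonism through calcium-sensitive dye fluorescence in stably transfected HEK293 cells, read for 3 min after pin-tool compound delivery; 15-point titrations in triplicate.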

[4] = G protein-coupled receptor (GPCR) small molecule agonists, calcium flux assay: HEK293 wild type cell line counter screen (AID 1920065)
Procedure, shortened: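 Readout: fluorescence at 480 nm excitation/540 nm emission, sampled at 1 s intervals for 3 min. Cells had been cultured 18 h, then dye-loaded 1 h at 37 C before compound or ATP addition.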

[5] = p53 small molecule agonists, cell-based qHTS assay with human liver microsomes (AID 1963577);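 also: p53 response element beta-lactamase reporter cells with liver microsomes plus NADPH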
Procedure, shortened: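 With metabolic activation: human liver microsomes (0.5 mg/mL final) plus NADPH (0.5 mg/mL final) added alongside compounds to p53RE-bla cells; 16 h 37 C exposure; beta-lactamase read by LiveBLAzer fluorescence.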

[6] = p53 small molecule agonists, cell-based qHTS assay with human liver microsomes: qHTS cell viability counter screen (AID 1963579); also: nearly all actives have a fitted effect of over 45% in size
Procedure, shortened: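 Metabolic activation used human liver microsomes and NADPH, both 0.5 mg/mL final, over 16 hours at 37 C on p53RE-bla cells (4,000/well). Cytotoxicity measured by CellTiter-Glo luminescence, 30 min at room temperature.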

[7] = p53 small molecule agonists, cell-based qHTS assay with rat liver microsomes: qHTS cell viability counter screen (AID 1963580); also: nearly all actives have a fitted effect of over 45% in size
Procedure, shortened: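 In HCT-116 cells carrying a p53 response element-bla reporter, compounds were metabolically activated in situ by rat liver microsomes with NADPH over 16 h. Cell ATP content then served as the cytotoxicity measure.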

[8] = p53 small molecule agonists, cell-based qHTS assay: qHTS cell viability counter screen (AID 1963581); also: nearly all actives have a fitted effect of over 45% in size
Procedure, shortened: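 In the same plates used for the p53 bla reporter, HCT-116 cells given compounds for 16 h at 37 C received CellTiter-Glo; luminescence was recorded 30 min later at room temperature.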

[9] = p53 small molecule agonists, cell-based qHTS assay (AID 1963582; active = well fitted activation curve with a large enough effect in the signal ratio in the repeat runs, not every such curve was filed as active; the % refers to the signal ratio)
Procedure, shortened: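 Compounds are pin-transferred in DMSO onto p53RE-bla cells and incubated 16 h at 37 C. The B/G FRET beta-lactamase substrate is then applied for 2 h at RT and fluorescence recorded.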

[10] = molecular target: 5-hydroxytryptamine receptor 2A (Homo sapiens) (UniProt P28223); assay: 5-hydroxytryptamine receptor 2A (HTR2A) small molecule antagonists, cell-based qHTS assay (AID 1963586); also: nearly all actives have a fitted effect of over 45% in size
Sequence of 5-hydroxytryptamine receptor 2A (Homo sapiens) (P28223 whole entry, looked up): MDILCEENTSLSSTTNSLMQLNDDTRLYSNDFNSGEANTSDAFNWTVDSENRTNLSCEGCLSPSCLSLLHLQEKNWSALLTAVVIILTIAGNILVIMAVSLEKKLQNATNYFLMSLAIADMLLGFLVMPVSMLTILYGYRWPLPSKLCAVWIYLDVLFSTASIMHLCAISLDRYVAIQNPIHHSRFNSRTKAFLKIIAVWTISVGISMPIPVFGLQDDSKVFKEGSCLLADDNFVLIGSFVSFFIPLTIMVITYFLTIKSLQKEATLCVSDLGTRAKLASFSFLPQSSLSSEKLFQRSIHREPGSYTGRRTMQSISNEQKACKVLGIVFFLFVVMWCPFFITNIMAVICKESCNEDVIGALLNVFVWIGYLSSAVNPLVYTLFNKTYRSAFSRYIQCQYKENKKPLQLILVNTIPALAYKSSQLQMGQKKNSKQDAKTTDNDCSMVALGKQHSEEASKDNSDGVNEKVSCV
Procedure, shortened: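 Antagonist-mode intracellular calcium assay: DOI (4 nM) added after 5 min compound pre-incubation at room temperature to dye-loaded HTR2A-CHO cells. Fluorescence followed for 3 min, sampled every second.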

[11] = molecular target: 5-hydroxytryptamine receptor 2A (Homo sapiens) (UniProt P28223); assay: 5-hydroxytryptamine receptor 2A (HTR2A) small molecule agonists, cell-based qHTS assay (AID 1963587); also: nearly all actives have a fitted effect of over 30% in size
Procedure, shortened: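 HTR2A-CHO cells, plated 18 h at 37 C/5% CO2, dye-loaded 1 h at 37 C; compounds in DMSO added by pin tool (agonist mode). Intracellular calcium flux read as kinetic fluorescence on FDSS over 2 min at 1 s intervals.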

[12] = molecular target: Muscarinic acetylcholine receptor M1 (Homo sapiens) (UniProt P11229); assay: Cholinergic receptor muscarinic 1 (CHRM1) small molecule antagonists, cell-based qHTS assay (AID 1963588); also: nearly all actives have a fitted effect of over 40% in size
Sequence of Muscarinic acetylcholine receptor M1 (Homo sapiens) (P11229 whole entry, looked up): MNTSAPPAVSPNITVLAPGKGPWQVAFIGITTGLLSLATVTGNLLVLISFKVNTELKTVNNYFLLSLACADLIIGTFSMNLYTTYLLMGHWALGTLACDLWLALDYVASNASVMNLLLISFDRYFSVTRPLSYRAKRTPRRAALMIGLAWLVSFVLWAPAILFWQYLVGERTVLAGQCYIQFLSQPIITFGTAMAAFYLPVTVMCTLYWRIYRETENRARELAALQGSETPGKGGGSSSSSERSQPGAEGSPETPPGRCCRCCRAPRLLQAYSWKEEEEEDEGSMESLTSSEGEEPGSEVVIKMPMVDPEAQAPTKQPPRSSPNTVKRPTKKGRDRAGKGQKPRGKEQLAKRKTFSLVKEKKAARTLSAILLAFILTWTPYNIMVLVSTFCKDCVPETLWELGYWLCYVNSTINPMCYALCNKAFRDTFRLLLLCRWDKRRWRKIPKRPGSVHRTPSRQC
Procedure, shortened: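 CHRM1-CHO calcium-flux assay, antagonist mode. Cells were seeded 18 h, dye-loaded 1 h at 37 C and given compound for 5 min at RT, then acetylcholine was added at 50nM. FDSS fluorescence was read 3 min; 15 concentrations, three runs.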

[13] = molecular target: Muscarinic acetylcholine receptor M1 (Homo sapiens) (UniProt P11229); assay: Cholinergic receptor muscarinic 1 (CHRM1) small molecule agonists, cell-based qHTS assay (AID 1963589); also: nearly all actives have a fitted effect of over 35% in size
Procedure, shortened: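 Each compound was tested at 15 concentrations across three independent runs on dye-loaded CHO cells stably expressing human CHRM1, reading intracellular calcium fluorescence kinetically at 1 sec intervals.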

[14] = cAMP Responsive Elements (CRE) small molecule agonists, cell-based qHTS assay (AID 1963590)
Procedure, shortened: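 Cell line: CRE-bla HEK 293T; medium DMEM/10% dialyzed FBS/0.1 mM NEAA/1 mM pyruvate/25 mM HEPES; 3 h compound exposure; beta-lactamase FRET readout after 2 h substrate loading at RT.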

[15] = cAMP Responsive Elements (CRE) small molecule antagonists, cell-based qHTS assay (AID 1963591; active = well fitted inhibition curve with a large enough effect in the signal ratio in the repeat runs, not every such curve was filed as active; the % refers to the signal ratio)
Procedure, shortened: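 Inhibition of NKH477-driven (0.25 uM final) CRE-beta-lactamase signal in HEK293T cells, 3 h compound exposure at 37 °C, detected by FRET substrate fluorescence.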

[16] = molecular target: Beta-2 adrenergic receptor (Homo sapiens) (UniProt P07550); assay: Adrenergic beta2 receptor (ADRB2) small molecule antagonists, cell-based qHTS assay (AID 1963592); also: series mostly up to about 92 µM; nearly all actives have a fitted effect of over 50% in size
Sequence of Beta-2 adrenergic receptor (Homo sapiens) (P07550 whole entry, looked up): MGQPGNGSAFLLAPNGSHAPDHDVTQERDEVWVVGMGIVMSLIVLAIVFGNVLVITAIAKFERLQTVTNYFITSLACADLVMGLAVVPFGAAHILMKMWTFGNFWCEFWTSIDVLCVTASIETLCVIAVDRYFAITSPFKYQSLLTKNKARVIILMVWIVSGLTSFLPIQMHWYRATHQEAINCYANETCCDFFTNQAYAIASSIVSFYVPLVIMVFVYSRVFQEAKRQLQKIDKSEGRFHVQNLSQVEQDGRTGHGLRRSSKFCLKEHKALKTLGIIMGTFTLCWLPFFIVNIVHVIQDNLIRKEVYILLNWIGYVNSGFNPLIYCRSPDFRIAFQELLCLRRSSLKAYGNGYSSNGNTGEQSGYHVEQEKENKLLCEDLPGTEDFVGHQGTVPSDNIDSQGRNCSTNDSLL
Procedure, shortened: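 Cells (CHO, stable ADRB2 overexpression) incubated 18-20hr at 37C; compounds added from DMSO; agonist mix (1nM isoproterenol, 100uM IBMX, 25uM Ro-20-1724) added; 0.5hr RT; d2-cAMP and anti-cAMP-cryptate added; 1hr RT; 665/615 nm read.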

[17] = molecular target: D(2) dopamine receptor (Homo sapiens) (UniProt P14416); assay: Dopamine D2 receptor (DRD2) small molecule agonists, cell-based qHTS assay (AID 1963594); also: nearly all actives have a fitted effect of over 35% in size
Sequence of D(2) dopamine receptor (Homo sapiens) (P14416 whole entry, looked up): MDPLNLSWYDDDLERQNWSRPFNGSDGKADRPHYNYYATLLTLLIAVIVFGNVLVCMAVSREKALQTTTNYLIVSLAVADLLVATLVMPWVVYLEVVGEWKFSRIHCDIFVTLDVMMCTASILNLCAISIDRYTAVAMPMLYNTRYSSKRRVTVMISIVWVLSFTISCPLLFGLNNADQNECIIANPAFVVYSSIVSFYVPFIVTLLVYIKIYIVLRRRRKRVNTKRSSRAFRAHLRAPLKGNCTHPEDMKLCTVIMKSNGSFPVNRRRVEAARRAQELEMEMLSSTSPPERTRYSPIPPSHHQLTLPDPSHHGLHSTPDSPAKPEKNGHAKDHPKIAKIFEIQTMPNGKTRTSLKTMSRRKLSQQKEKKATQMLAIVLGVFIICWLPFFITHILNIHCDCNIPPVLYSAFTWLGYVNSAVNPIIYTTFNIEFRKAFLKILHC
Procedure, shortened: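 HEK293 cells stably expressing DRD2 were cultured 24 h at 37 C, then given Ro20-1724 (0.1 mM final) and compounds for 10 min at room temperature. NKH477 (200nM) was then added for 30 min. cAMP was read by HTRF.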

[18] = molecular target: D(2) dopamine receptor (Homo sapiens) (UniProt P14416); assay: Dopamine D2 receptor (DRD2) small molecule antagonists, cell-based qHTS assay (AID 1963595; active = well fitted inhibition curve with a large enough effect in the signal ratio in the repeat runs, with a control signal flat; the % refers to the signal ratio)
Procedure, shortened: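 Human DRD2 antagonist qHTS measuring cAMP by HTRF. The cells are exposed to compound for 10 min, then to NKH477 (200 nM) and quinpirole (12 nM) for 30 min at RT, with Ro20-1724 (0.1 mM) present throughout.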

[19] = p53 small molecule agonists, cell-based qHTS assay with rat liver microsomes (AID 1963578)
Procedure, shortened: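 Metabolic activation by rat liver microsomes and NADPH, each 0.5 mg/mL final, added right after compounds to p53RE-bla reporter cells (4,000/well, plated 5 h earlier). 16 h at 37 C, then LiveBLAzer substrate for 2 h at room temperature in the dark; fluorescence read-out.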

[20] = molecular target: Beta-2 adrenergic receptor (Homo sapiens) (UniProt P07550); assay: Adrenergic beta2 receptor (ADRB2) small molecule agonists, cell-based qHTS assay (AID 1963593);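 also: CHO cells stably overexpressing human ADRB2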
Procedure, shortened: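 CHO cells stably over-expressing ADRB2 were plated overnight at 37C, then dosed with compounds plus a stimulation mix containing 100uM IBMX and 25uM Ro-20-1724 for 0.5hr at room temperature. cAMP was measured by HTRF competition, 1hr.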

Measured: Potency

CCCCSCCCC
not listed: [19] | [20]
inactive: all other assays above

CCCCCCCCCOS(=O)(=O)O
not listed: [5] | [13]
inactive: all other assays above

Nc1cc([N+](=O)[O-])ccc1Cl
not listed: [5]
inactive: all other assays above

C=CC(=O)NCOCCCC
not listed: [5] | [9] | [19]
inactive: all other assays above

CCCCCCCCSCC
not listed: [8] | [15] | [19]
inactive: all other assays above

CCCC(C)C(O)CC (centres undefined)
not listed: [12] | [15] | [16] | [19]
inactive: all other assays above

C=CCCC=C
active: [2] 70.5 µM
not listed: [9]
inactive: all other assays above
